Pin1 inh – blocks the human prolyl isomerase Pin1 | Potency, µM (doses to about 115 µM), for inactives: at the highest dose activity, negative = inhibition, usual class: inhibitors | AID 504891 | 390,000 compounds, 0.009% hits | Pin1 FP peptide displacement, HiFluor488, 10 min; active means well fitted inhibition curve with a large enough effect in the polarisation, with a control signal flat, not every such curve was filed as active; inconclusive means small, poorly fitted or top-dose-only effect, or effect the other way, or a change in a side signal; inactive means no such curve, though single readings can be large or run the other way; the % refers to the polarisation; further: potency means the concentration at half of the fitted maximal effect
USP2a block – USP2a (human) protease inhibition; O75604; USP2 core, Ub-CHOP2 coupled fluorogenic reporter, 485/531; AID 463254; 330,000 compounds, 0.01% hits; Potency, µM (titrated, usually from 38.3 µM), without a hit: at the highest dose activity change, negative = inhibition, actives largely listed as inhibitors;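 further: potency means the concentration at half of the fitted maximal effect; plate controls were DMSO wells for no effect and full inhibition by NEM control for full effect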
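Deubiquitinase activity read as fluorescence (485/531 nm) after Ub-CHOP2 cleavage activates the enterokinase reporter on its substrate; USP2 core 10nM, Ub-CHOP2 and substrate 25nM each, 30min compound preincubation then 60min RT; data normalized to NEM, curves fitted.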
PI4K2A block – PI4K2A (human) kinase inhibition. Q9BTU6. AID 1346378. activity change, negative = inhibition, % at 76.9 µM. purified PI4K2A, ADP-Glo luminescence, 1 h; active compounds read low. 420,000 compounds, 0.13% hits; in the data active means activity change below about -50%; inconclusive means mostly about -30% to -49%;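 further: -100% = wells without enzyme as full effect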
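Compounds are screened against recombinant PI4K2A using PI as substrate and ATP, the latter dispensed at 300 microM. Reactions run one hour at ambient temperature before ADP-Glo detection; full inhibition defined by wells lacking enzyme.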
Tb PFK block – blocks T. brucei phosphofructokinase; 330,000 compounds, 0.17% hits; Potency, µM (titrated, usually from 57.5 µM), for inactives: at the top dose activity, negative = inhibition, usual class: inhibitors; T. brucei PFK, ADP-Glo luminescence; O15648;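 further: potency means the concentration at half of the fitted maximal effect; 0% = uninhibited 1x PFK enzyme wells and -100% = no-enzyme wells; nearly all actives have a fitted effect of over 60% in size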
Target sequence (O15648 whole entry, looked up): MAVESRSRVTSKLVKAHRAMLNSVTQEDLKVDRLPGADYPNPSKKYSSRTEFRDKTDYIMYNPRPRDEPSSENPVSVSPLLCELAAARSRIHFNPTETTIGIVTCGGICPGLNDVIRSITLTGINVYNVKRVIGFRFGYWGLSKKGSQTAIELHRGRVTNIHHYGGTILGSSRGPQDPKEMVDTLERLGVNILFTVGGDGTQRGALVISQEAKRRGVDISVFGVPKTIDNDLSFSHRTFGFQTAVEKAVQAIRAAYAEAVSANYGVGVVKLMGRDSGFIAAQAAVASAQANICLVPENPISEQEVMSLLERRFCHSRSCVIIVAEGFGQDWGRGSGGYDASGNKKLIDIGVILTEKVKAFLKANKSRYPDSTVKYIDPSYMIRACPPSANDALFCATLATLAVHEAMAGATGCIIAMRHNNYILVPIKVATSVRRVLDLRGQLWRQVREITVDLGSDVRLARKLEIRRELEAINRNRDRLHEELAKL
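Activity is normalized to no-enzyme wells (full inhibition) and 1.25 nM enzyme wells (no inhibition). Reaction: 0.5 mM F6P, 0.1 mM ATP, 45 min RT, ADP-Glo luminescence; concentration-response curves fitted and classed by quality.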
Tb PGK inh – inhibitors of T. brucei phosphoglycerate kinase. PGK/GAPDH coupled, Kinase-Glo luminescence, 60 min. Potency, µM (doses to about 57.5 µM), inactives show at the top dose activity change, negative = inhibition, most hits filed as inhibitors. 380,000 compounds, 0.043% hits. AID 602233; further: potency means the concentration at half of the fitted maximal effect; nearly all actives have a fitted effect of over 60% in size
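Luminescent ATP detection (Kinase-Glo Plus) follows a 60-minute room-temperature incubation, with wells lacking PGK as controls. Buffer: 100 mM TEA (pH 7.6), 5 mM MgCl2, 0.01% Tween-20. Coupling enzyme GAPDH (100 nM final) supplies unstable 1,3-BPG in-well.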
* hit, by the source's call; i = inactive; ? = inconclusive; / = no result shown; ! = not confirmed by another sample; [ ] = dose if it differs, or a comment. Most compounds without a hit are left out; they make up all but 0.28% or so of the library. Unless noted, the call rests on the fitted dose curve; in most records, active means well fitted curve in the direction sought with a large enough effect; inconclusive means small, poorly fitted or top-dose-only effect, or another doubt; inactive means no such curve, though single readings can be large; an effect the other way counts as inactive or inconclusive. Unless noted, on the % scale 0 is the no-effect control and ±100 the full control effect.

SMILES | Pin1 inh | USP2a block | PI4K2A block | Tb PFK block | Tb PGK inh
COc1ccc(NC(=O)N2CCc3ccccc32)cc1 | -2.2% | 0.6% | -53.7* | -17.9% | ?
Cc1nonc1C(=O)N/N=C/c1ccc(O)cc1O | -1.4% | 2.9% | -79.4* | 1.2% | ?
CCCCCC(=O)Nc1cc(S(=O)(=O)N2CCCCC2)ccc1N1CCCCC1 | 5.8% | / | 1.2 | / | -11.9%
O=C(NCCCCc1ccccc1)C1CC(c2cc(C(F)(F)F)cc(C(F)(F)F)c2)=NO1 (stereo unspecified) | 37.9% | 4.6% | 4.6 | 2.7% | i
COc1cc(NCCCCC(C)N)c2nccc(C)c2c1 (stereo unspecified) | / | / | -8.8 | / | 6.2%
Cc1ccnc(NC(=O)c2ccc(OCC3CCCO3)cc2)c1 (stereo unspecified) | -9.9% | -1.2% | -62.8* | -21.6% | ?
O=C(O)c1ccccc1NS(=O)(=O)c1ccc(N/N=C/c2ccc(O)c(O)c2)c([N+](=O)[O-])c1 | / | / | -12.1 | / | 35.5µM*
COCc1nn2c(=O)cc(N3CCNCC3)nc2s1 | -0.4% | / | / | / | /
C=Cc1c(C)c2cc3[nH]c(cc4nc(cc5nc(cc1[nH]2)C(C)=C5CCC(=O)O)C(CCC(=O)O)=C4C)c(C)c3C=C | 31.6µM* | -0.3% | ? | ? | 10µM*
CN(C)c1ccc(C=c2c3cc([N+](=O)[O-])ccc3n3c2cc(-c2ccccc2)[n+]3C)cc1 | ? | / | -50.6* | / | -19.0%
CCOc1ccc(Nc2nc(N)c3ccccc3n2)cc1 | -8.3% | -1.7% | -79.8* | -17.4% | ?
Cc1ccc(/C=C/c2nc3ccccc3n2S(=O)(=O)c2ccc(Br)cc2)cc1 | 12.5% | / | -63.5* | / | 0.2%
Cc1ccc(N2C(=O)NC(=O)/C(=C/c3ccoc3)C2=O)cc1 | ? | 29.8% | -23.9 | ? | 11.2µM*
COc1ccc(-c2ccc3ncnc(NCc4ccc(C)o4)c3c2)cc1OC | 1.7% | / | / | / | /
CCN1/C(=C/C(C)=C/c2sc3ccccc3[n+]2CC)Sc2ccccc21 | 148.5% | -7.4% | -51.0*! | -5.1% | ?
Nc1c(N2CCCC2)cc(Cl)c2nonc12 | ? | 1.6% | -66.1* | -4.3% | -20.6%
Nc1ccc(N2CCCCC2)c2nonc12 | / | 0.9% | -53.6* | 14.4% | ?
NCCCNc1ncnc2ccc(-c3ccc4c(c3)OCO4)cc12 | 5.1% | / | / | / | /
Oc1ccc(/C=N/Nc2ncnc3nc[nH]c23)cc1 | 16.6% | -0.8% | -52.3* | ? | ?
CCN(CC)C(=O)c1ccc2c(c1)C1C=CCC1C(C(=O)O)N2 (stereo unspecified) | ? | 6.5% | -25.9 | ? | 17.8µM*
CCOC(=O)c1ccc(-c2ccc3ncnc(NCc4cccs4)c3c2)o1 | 32.6% | / | / | / | /
COc1cc(NCCCC(C)N)c2ncccc2c1 (stereo unspecified) | ? | 4.0% | -51.5* | -5.4% | i
C#CC(O)(C=CCl)CC (stereo unspecified) | / | / | -1.0 | / | /
COc1ccc(C2Nc3ccccc3C(=O)N2Cc2ccccc2)cc1COc1cccc(C(F)(F)F)c1 (stereo unspecified) | 1.0% | / | / | / | /
O=C(O)c1cc(-c2ccc(/C=C3\NC(=O)N(c4ccc(Cl)cc4)C3=O)o2)ccc1Cl | ? | 3.5% | -8.2 | -2.7% | 31.6µM*
SMILES | Pin1 inh | USP2a block | PI4K2A block | Tb PFK block | Tb PGK inh
Cc1ccc2c(c1C)NC(C(=O)O)C1CC=CC21 (stereo unspecified) | 7.57µM* | -2.7% | -18.0 | ? | ?
Cc1c(P(=S)(c2ccccc2)c2ccccc2)c2ccccc2n1C(=O)NCc1ccc(F)cc1 | -2.4% | / | / | / | /
CCOc1cccc(CNc2ccc(O)cc2)c1OCc1ccc(Cl)cc1Cl | -12.7% | -1.3% | -57.7* | 3.3% | -8.4%
CCOC(=O)N(O)c1ccc(C=Cc2ccccc2)cc1 | 2.1% | / | 4.4 | / | 28.2µM*
O=C(O)c1ccccc1NS(=O)(=O)c1ccc(NN=Cc2ccc(F)cc2)c([N+](=O)[O-])c1 | / | 2.4% | -11.2 | 20.2% | -29.5%
Clc1ccc(/C=N/Nc2ncnc3nc[nH]c23)cc1 | -3.8% | -1.1% | -11.1 | 2.5% | -4.7%
CN1Cc2cc(C(=O)N3CCC(C4CCNCC4)CC3)ccc2N[C@@H](CC(=O)O)C1=O | / | / | -11.8 | / | /
O=c1c2ccccc2nc2sc(Nc3ccc4c(c3)CCC4)nn12 | 67.7% | / | / | / | /
Cc1cc2nc3s/c(=C/c4ccc(-c5ccccc5C(=O)O)o4)c(=O)n3c2cc1C | ? | -1.2% | -7.5 | 4.1% | i
Cc1ccc(NS(=O)(=O)c2ccc3c(c2)CCN(C(=O)C(F)(F)F)C3)cc1C | 0.7% | / | / | / | /
